MCF10A rerep = DNA re-replication induction in MCF 10a cells. MCF 10A DNA re-replication, Hoechst nuclear intensity, 48 h. Potency, µM (titrated, usually from 46.1 µM), inactives show top-dose activity, positive = re-replication, actives largely listed as activators. actives 2.9% (n = 350,000). AID 624296; note: % of control where 0% means no effect; nearly all actives have a fitted effect of over 50% in size
12-LOX inh = ALOX12 (human) lipoxygenase inhibition; P18054; actives 1.1% (n = 580,000); Potency, µM (series often up to 108 µM), inactives show at the top dose activity change, negative = inhibition, most hits filed as inhibitors; AID 1671190; purified 12hLO, xylenol orange hydroperoxide absorbance; note: % is set by controls: 0 for no effect and ±100 for the full control effect
Target sequence (P18054 whole entry, looked up): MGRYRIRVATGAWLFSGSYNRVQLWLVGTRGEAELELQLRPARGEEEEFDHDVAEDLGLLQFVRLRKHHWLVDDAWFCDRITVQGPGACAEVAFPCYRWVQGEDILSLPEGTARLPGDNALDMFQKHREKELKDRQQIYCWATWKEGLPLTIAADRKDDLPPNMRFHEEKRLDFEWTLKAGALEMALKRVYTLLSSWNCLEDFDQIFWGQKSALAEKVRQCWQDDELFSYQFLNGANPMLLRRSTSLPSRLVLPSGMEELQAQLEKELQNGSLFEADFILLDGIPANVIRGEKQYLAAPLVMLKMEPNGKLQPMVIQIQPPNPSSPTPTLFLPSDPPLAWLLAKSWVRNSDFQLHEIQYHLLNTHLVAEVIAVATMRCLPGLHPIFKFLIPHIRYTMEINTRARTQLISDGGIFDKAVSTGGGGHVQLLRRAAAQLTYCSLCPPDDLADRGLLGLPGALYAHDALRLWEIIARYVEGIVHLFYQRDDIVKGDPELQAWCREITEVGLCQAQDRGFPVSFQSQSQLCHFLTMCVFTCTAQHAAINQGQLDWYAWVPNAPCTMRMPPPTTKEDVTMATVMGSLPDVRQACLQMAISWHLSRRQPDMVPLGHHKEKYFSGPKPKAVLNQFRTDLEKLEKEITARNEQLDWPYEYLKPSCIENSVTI
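Purified human 12hLO at 150 nM in 25 mM Hepes, 0.01% Triton X-100, pH 7.0, preincubated 15 min at room temperature with compound. Reaction started with 40 uM arachidonic acid, 30 min at room temperature. Hydroperoxide measured by Fe-xylenol orange, 573/405 nm absorbance ratio.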
KB-3-1 tox = KB-3-1 parental cell cytotoxicity. KB-3-1 viability, CellTiter-Glo ATP luminescence, 72 h. Potency, µM (series often up to 46.1 µM), most hits filed as cytotoxic. actives 1.4% (n = 400,000); note: % is set by controls: 0 for no effect and ±100 for the full control effect; nearly all actives have a fitted effect of over 60% in size
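Cells are dispensed, compounds pinned in, plates held at 37 °C for 72 h, then CellTiter-Glo is added and luminescence read after 10 minutes. Cell line: parental KB-3-1 in phenol-red-free DMEM, 10% FBS.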
SW480 rereplic = inducers of DNA re-replication in SW480 colon cancer cells; SW480 DNA re-replication, Hoechst DNA content imaging, 48 h; Potency, µM (highest dose often 46.1 µM), inactives show top-dose re-replication activation, usual class: activators; actives 1.8% (n = 340,000); AID 624297; note: % of control where 0% means no effect; nearly all actives have a fitted effect of over 55% in size
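Readout is total intensity of Hoechst-stained nuclei, excited at 405 nm and collected at 500-530 nm. Compound treatment lasted 48 hr at 37 C in 5% CO2 before staining.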
KB-V1 MDR tox = KB-V1 MDR subline cytotoxicity. KB-V1 MDR cells viability, CellTiter-Glo, 72 h. Potency, µM (highest dose often 46.1 µM), actives largely listed as cytotoxic. actives 3.4% (n = 400,000). AID 1347076; note: % is set by controls: 0 for no effect and ±100 for the full control effect; nearly all actives have a fitted effect of over 60% in size
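Cytotoxicity via CellTiter-Glo luminescence after 72 h compound exposure at 37 degrees C. Cells: drug-selected KB-V1 line, DMEM phenol-red free plus 10% FBS. Compounds tested at multiple concentrations; normalized data fitted to concentration-effect curves.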
PINK1 modulator = PINK1 expression modulation; AID 624263; Potency, µM (series often up to 76.6 µM), for inactives: at the highest dose activation (PINK1 increase), most hits filed as activators; PINK1 immunofluorescence, high-content cytometry, 24 h; actives 0.2% (n = 410,000); active = well fitted activation curve with a large enough effect; inconclusive = small, poorly fitted or top-dose-only effect; cell line not stated here; note: % of control where 0% means no effect; nearly all actives have a fitted effect of over 65% in size
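Compound titrations (5 concentrations, 24 h) on a stable cell line; DMSO and CCCP controls. Endpoint: fixed-cell PINK1 immunofluorescence with mitochondrial, cell and nuclear markers, scanned by microplate cytometer.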
* marks the source's active call; other numbers are inactive results; i = inactive; u = inconclusive; x = no result given; [ ] = remark or other dose. Rows were chosen to be rich in hits. Some 5.8% of all compounds tested hit in one or more screens of this group. Unless noted, calls come from the whole dose curve; as a rule, active = well fitted curve in the direction sought with a large enough effect; inconclusive = small, poorly fitted or top-dose-only effect, or another doubt; inactive = no such curve, though single readings can be large; an effect the other way counts as inactive or inconclusive. Potency is the fitted concentration of half-maximal effect.

SMILES | MCF10A rerep | 12-LOX inh | KB-3-1 tox | SW480 rereplic | KB-V1 MDR tox | PINK1 modulator
Cc1nc(-c2ccccc2)c(-c2ccccc2)s1 | x | 17% | x | x | x | x
COc1cccc2c1OCC(C(=O)O)C2 (centres undefined) | -3% | u | i | -9% | i | 0%
O=C(CN1C2=NCCCN2c2ccccc21)c1ccc(Cl)cc1Cl | 11% | -9% | u | 30% | 13µM* | 0%
CC(C)C1=NOC2(CCN(C(=O)c3ccccc3)C2)C1 (centres undefined) | x | 3%[12.5 µM] | x | x | x | x
CCc1ncc2c(N3CC4CCC(C3)N4CC(F)(F)F)nc3ccccc3n12 | x | 2%[6.33 µM] | x | x | x | x
O=C(NC(NC(=S)Nc1ccc(Cl)c(Cl)c1)C(Cl)(Cl)Cl)c1ccco1 (centres undefined) | u | 2.8µM* | u | 3% | u | u
CN(/N=C/c1ccc(N(C)C)cc1)C1=NS(=O)(=O)c2ccccc21 | 8.2µM* | -22% | u | 7.3µM* | i | u
O=C(CCl)N1c2ccccc2Oc2ccc3ccccc3c21 | 18µM* | u | i | 5.8µM* | u | u
Cn1nc(-c2nncn2CC2CC2)c2c1CCN(C(=O)c1ccncc1)C2 | x | 37% | x | x | x | x
COc1cc(CN(C)Cc2cc(=O)n3ccsc3n2)ccc1OC(F)F | -4% | u | i | u | 13µM* | -1%
Cc1ccccc1C(=O)NC(CC(C)C)C(=O)NCC(C)(C)N1CCOCC1 (centres undefined) | -1% | -3% | i | -6% | 23µM* | -1%
O=C(c1ccc(Cn2ccn3nc4c(c3c2=O)CCCC4)cc1)N1CCN(c2ccccc2F)CC1 | x | 39% | x | x | x | x
COc1ccc(C(C[N+](=O)[O-])c2c(-c3ccccc3)cc3ccccn23)c(OC)c1 (centres undefined) | 16µM* | 1.6µM* | u | u | u | 10%
CN(c1ccccc1)S(=O)(=O)c1cccc(NC(=O)CC(C)(C)C)c1 | -1% | -16% | i | 1% | 2.6µM* | 0%
Cc1nn(C)c(C)c1CNCc1ccnc(N2CCOCC2)c1 | x | 11µM* | x | x | x | x
NC(=O)CSc1nnc(-c2ccc3c(c2)OCO3)o1 | -12% | -1% | i | -19% | i | 4%
CCCN(Cc1cccs1)C(=O)Nc1ccccc1OC | x | 8% | x | x | x | x
CC(C)C(NC(=O)c1ccncc1)C(=O)O (centres undefined) | x | 14% | x | x | x | x
COc1ccc(-c2cccc(NS(=O)(=O)c3ccc([N+](=O)[O-])cc3)c2)nn1 | 13% | -9% | i | -7% | 13µM* | -2%
Cc1ccc(N(CCCC(=O)Nc2ccccc2Br)S(C)(=O)=O)cc1 | x | 11% | x | x | x | x
COc1ccc(-c2nc(C(C)C)nc3c2CCN(C(=O)c2ccc(C(F)(F)F)cc2)CC3)cc1 | x | 5% | x | x | x | x
COc1ccc(COc2cc(-c3cccc(OC)c3)nc3ccc(NC(C)=O)cc23)cc1 | 0% | 6% | i | u | i | 5%
CCC(CC)C1C(C#N)=C(N)Oc2n[nH]c(C)c21 (centres undefined) | u | -30% | i | 21µM* | i | 4%[38.3 µM]
Cc1c(C(=O)NCc2ccc(C(F)(F)F)cc2)sc(=O)n1Cc1ccc(S(=O)(=O)N(C)C)cc1 | x | 14% | u | x | u | -1%
Cc1[nH]c2ccccc2c1/C=C/C(=O)c1ccccc1 | 21µM* | -10% | u | 18µM* | u | 3%
SMILES | MCF10A rerep | 12-LOX inh | KB-3-1 tox | SW480 rereplic | KB-V1 MDR tox | PINK1 modulator
Cc1ccc(CNC(=O)C(=O)NCCC2CCCCN2S(=O)(=O)c2ccc(C)cc2)cc1 (centres undefined) | u | -17% | i | u | 3.7µM* | -2%
CCOC(=O)C(C(=O)OCC)c1cc(Br)c2noc3c2c1C(=O)c1ccccc1-3 | u | u | 5.2µM* | u | u | 1%
Clc1ccccc1-c1nnc2sc(-c3ccc4c(c3)OCO4)nn12 | u | u | 21µM* | 6.5µM* | 8.2µM* | 0%[38.3 µM]
CC(=O)c1ccc(N2CCN(c3ncc(C(F)(F)F)cc3Cl)CC2)cc1 | 5% | 405% | i | 2% | i | 1%
Cc1nn(C)c(C)c1NC(=O)COc1ccc(F)cc1Br | 16% | u | i | -7% | i | -1%
Cc1ccc(NC(=O)c2ccc(CN3CCc4ccccc4C3)cc2)cc1 | u | 18% | i | -2% | 4.1µM* | 4%
Cc1nnc(SC(C)C(=O)NC2CCCc3ccccc32)n1-c1ccccc1 (centres undefined) | -2% | 5% | u | 0% | u | -2%
CC(C)CCN(CCC(C)C)CC(O)Cn1c2ccccc2c(=O)c2ccccc21 (centres undefined) | 3.3µM* | -7% | i | u | u | 10%
CC(=O)N1CCc2c(sc3c2c(=O)n(CCc2ccccc2)c(=O)n3Cc2ccc(Cl)cc2)C1 | x | -6% | 21µM* | x | u | 2%
CCCCCCn1cc(C(=O)O)c(=O)c2cc(F)c(N3CCN(C(=O)OCC)CC3)cc21 | 0% | 45% | i | -4% | 2.1µM* | 4%
Cc1oc(-c2cccs2)nc1CC(=O)Nc1cc(F)ccc1F | x | -12% | x | x | x | x
O=C(N/N=C/c1c[nH]c2ccccc12)c1[nH]c2ccc(Br)cc2c1-c1ccccc1 | u | -2% | 1.6µM* | 8.2µM* | u | 10%
Cc1ccc(N=C2CCCN2Cc2ccccc2)c(C#N)c1 | 4% | 4%[57.4 µM] | u | 5% | 18µM* | 1%
O=C(CN1C(=O)C2CC=CCC2C1=O)OCC(=O)c1ccc(Cl)c([N+](=O)[O-])c1 (centres undefined) | 23µM* | 313% | i | u | u | 0%
CC1CC(N(C(=O)c2ccco2)c2ccccc2)c2ccccc2N1C(=O)c1ccco1 (centres undefined) | 30% | 3% | i | u | i | -6%
COc1ccc(-c2onc(C)c2-c2ccc(C(=O)OC(C)C)o2)c(O)c1 | u | u | u | 16% | 21µM* | 17%
CC(C)(C)C(=O)Nc1nc(-c2ccccc2)ns1 | u | -14% | u | -6% | 15µM* | 4%[38.3 µM]
COc1ccc(-c2cc(C(=O)NCc3ccco3)c3ccccc3n2)c(OC)c1 | -8% | u | i | 13% | i | 0%
CC(=O)NNC(=S)Nc1cccc(Cl)c1Cl | x | 25% | x | x | x | x
CNc1nc2c(s1)C(c1ccc(F)c(F)c1)CC(=O)N2 (centres undefined) | x | -25% | x | x | x | x
CN(C)CCCNc1ccc(-c2nn(C)c(=O)c3ccccc23)cc1[N+](=O)[O-] | -3% | -2% | i | u | i | 2%
COC(=O)c1[nH]c2ccccc2c1NC(=O)CN1CCN(C/C=C/c2ccccc2)CC1 | 9% | -26% | i | 16% | u | x
COc1ccc(NC(=O)Cc2cnc(-n3cccc3)s2)c(OC)c1 | x | 6% | x | x | x | x
CCNC(=O)NC(=O)CN(CC)c1cccc(C)c1 | x | 29% | x | x | x | x

Compound activity as filed in PubChem.
